The full list was thinned out, with hits kept by preference.
Tb PYK inh: blocks Trypanosoma brucei pyruvate kinase. 0.12% of 410,000 active. AID 624173. Potency, µM (titrated, usually from 76.8 µM), most hits filed as inhibitors. Q57TT1. TbPYK enzyme, Kinase-Glo Plus ATP luminescence, 45 min; further: nearly all actives have a fitted effect of over 50% in size
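TbPYK + substrate in 50 mM TEA pH 7.2, 100 mM KCl, 10 mM MgCl2, 0.05% BSA, 0.01% Tween-20; cpd pinned; ADP 130 uM final; 45 min RT; Kinase-Glo Plus 10 min; luminescence endpoint.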
Shiga toxin inh: Shiga toxin inhibition | Vero cells, Shiga toxin protein synthesis inhibition reporter | inhibition, % at 38.7 µM | 9.2% of 290,000 active | AID 2315; in the data active means inhibition mostly above about 28%, no sharp cut-off; inactive means mostly below about 43%
CHX counter: counter-screen for Shiga toxin inhibitors: cycloheximide protein synthesis inhibition; cell reporter, cycloheximide protein synthesis inhibition counterscreen; max response, %; 12% of 300,000 active; AID 2314; in the data active means max response mostly above about 13%, no sharp cut-off; inactive means mostly below about 14%; further: read at 38.3 µM for the half of the compounds with a filed dose
Sm TGR block: inhibitors of Schistosoma mansoni thioredoxin glutathione reductase; Q962Y6; purified TGR, DTNB reduction, TNB absorbance 405 nm; Potency, µM (doses to about 114 µM), usual class: inhibitors; 3% of 360,000 active; AID 485364; further: nearly all actives have a fitted effect of over 60% in size
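Kinetic colorimetric format: TGR-catalysed, NADPH-driven DTNB reduction monitored via TNB absorbance. Enzyme dispensed at 20 nM; compound exposure 15 min at room temperature before reaction start.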
Giardia FBPA inh: inhibitors of Giardia lamblia fructose-1,6-bisphosphate aldolase; 0.71% of 290,000 active; A8B2U2; purified Giardia FBPA; Potency, µM (highest dose often 59.6 µM), actives largely listed as inhibitors; further: nearly all actives have a fitted effect of over 55% in size
Target sequence (A8B2U2 whole entry, looked up): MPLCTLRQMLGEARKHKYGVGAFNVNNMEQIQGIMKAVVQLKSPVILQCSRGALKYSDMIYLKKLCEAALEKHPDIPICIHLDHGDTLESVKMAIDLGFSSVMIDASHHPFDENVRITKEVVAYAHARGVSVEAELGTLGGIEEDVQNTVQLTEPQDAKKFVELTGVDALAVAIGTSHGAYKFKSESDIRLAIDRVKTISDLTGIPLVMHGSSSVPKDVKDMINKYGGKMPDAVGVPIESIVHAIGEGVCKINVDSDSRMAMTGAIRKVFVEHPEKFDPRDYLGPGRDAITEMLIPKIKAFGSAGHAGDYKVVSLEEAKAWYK
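Giardia FBPA (40 nM reagent) was preincubated 10 min at RT with compound (up to 57.5 uM final), then substrate plus GAPDH/TPI/NAD/arsenate coupling system with diaphorase/resazurin was added; resorufin fluorescence (525/598 nm) was read after 20 min.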
LmPK inhibitor: LmPK (Leishmania mexicana) enzyme inhibition; purified LmPK, Kinase-Glo ATP luminescence, 1 h; Potency, µM (titrated, usually from 57.5 µM), most hits filed as inhibitors; 0.37% of 290,000 active; AID 1721
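Kinase-Glo luminescence read after 1 h RT reaction of 0.1 nM LmPK with 0.5 mM PEP and 0.1 mM ADP. Activity scaled between uninhibited and enzyme-free controls.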
Each line names hits and unclear results; the compound was inactive in the other large screens. Unless noted, the call rests on the fitted dose curve; in most records, active means well fitted curve in the direction sought with a large enough effect; inconclusive means small, poorly fitted or top-dose-only effect, or another doubt; inactive means no such curve, though single readings can be large; an effect the other way counts as inactive or inconclusive.

Cc1ccc2oc(-c3cccc(N)c3)nc2c1	Shiga toxin inh 58, CHX counter 26
O=C1[C@@H](Oc2ccccc2)[C@@H](c2cnc3ccccc3c2)N1c1ccccc1	none (no result: Shiga toxin inh, CHX counter, Sm TGR block, Giardia FBPA inh, LmPK inhibitor)
CC(=O)c1cc(C#N)c(SCC(=O)OC(C)C)nc1C	Shiga toxin inh 26, CHX counter 18
CCCOc1ccc(/C=N/NC(=O)c2ccc(Cn3cc([N+](=O)[O-])cn3)o2)cc1	none
CN(C)c1ccc(C(=O)Nc2sc(Nc3ccccc3)nc2C(N)=O)cc1	none (no result: Shiga toxin inh, CHX counter, Giardia FBPA inh, LmPK inhibitor)
NC(=O)C1CCN(c2nc(-c3ccc4c(c3)OCCO4)cs2)CC1	none (no result: Shiga toxin inh, CHX counter, Giardia FBPA inh, LmPK inhibitor)
O=C(O)CCCN1C(=O)/C(=C\c2ccco2)SC1=S	Tb PYK inh inconclusive, Sm TGR block inconclusive, Giardia FBPA inh inconclusive
Cc1ccccc1OC(C)C(=O)Nc1ccc2c(c1)OCCO2 (stereo not drawn)	CHX counter 34 (no result: Giardia FBPA inh)
Cc1c(NC(C)c2cc(Cl)ccc2O)c(=O)n(-c2ccccc2)n1C (stereo not drawn)	Sm TGR block inconclusive
Cc1ccc(S(=O)(=O)N(C)c2cccc3cccnc23)cc1	none (no result: Tb PYK inh, Sm TGR block, LmPK inhibitor)
CO/C1=C\C(C)=C\[C@@H](C)[C@@H](O)[C@@H](C)C/C(C)=C/C=C/[C@H](OC)[C@@H]([C@@H](C)[C@@H](O)[C@H](C)[C@@]2(O)C[C@@H](O)[C@H](C)C(C(C)C)O2)OC1=O (stereo partly drawn)	none (no result: Tb PYK inh, Sm TGR block, LmPK inhibitor)
COc1ccccc1NC(=O)c1ccc(S(=O)(=O)NCc2ccco2)cc1	Shiga toxin inh 102.9, CHX counter 37.6
COc1ccc(C(=O)NCCc2ccc(C(F)(F)F)cc2)cc1S(=O)(=O)N1CCOCC1	none (no result: Shiga toxin inh, CHX counter, Giardia FBPA inh, LmPK inhibitor)
Cc1cc(C)cc(Nc2nc3ccccc3n3cnnc23)c1	none (no result: Shiga toxin inh, CHX counter, Giardia FBPA inh, LmPK inhibitor)
c1ccc(-c2ncc(CSc3nncn3-c3ccccc3)s2)cc1	none
CCc1c(C(=O)N/N=C/c2ccc(C)o2)csc1C	CHX counter 18
COc1ccc(Cl)cc1NC(=O)Cn1c(=O)c(-c2ccccc2NC(C)=O)nc2ccccc21	none (no result: Shiga toxin inh, CHX counter, Giardia FBPA inh, LmPK inhibitor)
COc1ccc(C2(CNC(=O)/C=C/c3ccco3)CCCC2)cc1OC	Tb PYK inh inconclusive, Sm TGR block 3.55µM
c1ccc(-n2ncc3c(NC4CCCCCC4)ncnc32)cc1	Shiga toxin inh 62, CHX counter 45, Giardia FBPA inh inconclusive
C=CCNc1nc(-c2cc3ccccc3o2)cs1	CHX counter 40
Nc1nc(N)c(N=Nc2ccc(S(N)(=O)=O)cc2)c(=O)[nH]1	none
CC(C)N1CCN(S(=O)(=O)c2ccccc2)c2ccccc21	none (no result: Shiga toxin inh, CHX counter, Sm TGR block, Giardia FBPA inh, LmPK inhibitor)
O=C(/C=C/c1ccc2c(c1)OCCCO2)c1ccc2ccccc2c1O	Shiga toxin inh 40, CHX counter 12
CCCOc1ccc(S(=O)(=O)NNC(=O)c2cc3ccccc3o2)cc1	CHX counter 14
O=c1[nH]c(=O)n(-c2ccc(F)cc2)c(O)c1/C=C1\C=Nc2ccccc21	Sm TGR block inconclusive
COc1ccc(CCNC(=O)CSc2nc3ccccc3nc2Cc2ccc(C)cc2)cc1OC	none (no result: Shiga toxin inh, CHX counter, Giardia FBPA inh, LmPK inhibitor)
COc1ccc(-n2ncc3c(Nc4cccc(C)c4)ncnc32)cc1	Shiga toxin inh 109, CHX counter 15, Giardia FBPA inh inconclusive
O=C(OCc1ccccc1)c1cccc(-c2nnc(-c3ccccc3)o2)c1	none
Cc1ccccc1-c1noc(-c2ccc(O)cc2)n1	Shiga toxin inh 64.5, CHX counter 52.3, LmPK inhibitor 14.1µM
Cc1cccc(Cn2c(=O)n(CCCC(=O)NCc3ccccc3Cl)c(=O)c3ccccc32)c1	none (no result: Shiga toxin inh, CHX counter, Giardia FBPA inh, LmPK inhibitor)
COc1cccc(CN2C(=NC(=O)CCC3CCCC3)SC3CS(=O)(=O)CC32)c1 (stereo not drawn)	none (no result: Giardia FBPA inh)
O=C(Oc1ccc2ccc(O)cc2c1)C1CCCCC1	Giardia FBPA inh inconclusive (no result: Sm TGR block)
CC(Oc1ccc(Cl)cc1)C(=O)N1CCN(C(=O)c2ccco2)CC1 (stereo not drawn)	none (no result: Shiga toxin inh, CHX counter, Giardia FBPA inh, LmPK inhibitor)
Cc1cc(=O)n2nc(-c3ccc(C(F)(F)F)cc3)sc2n1	CHX counter 33
COc1cccc(/C=C2\Oc3cc(OCC(=O)N4CCCC4)ccc3C2=O)c1OC	CHX counter 15 (no result: Giardia FBPA inh)
COc1cccc(C(=O)Nc2ccc(-n3nncc3C(C)(C)C)cc2)c1	Shiga toxin inh 64, CHX counter 21
CCOc1ccc(NC(=O)CN2CCN(CC(=O)Nc3ccc(N(C)C)cc3)CC2)cc1	Shiga toxin inh 81, CHX counter 25
Cc1ccc(CCC(=O)Nc2nccs2)o1	Sm TGR block 45µM
